The nature of assay [1]: Viability qHTS for spleen associated tyrosine kinase inhibitor (SYKi) drug resistant MV4-11 cells (AID 1963824). Note: nearly all actives have a fitted effect of over 35% in size. The gist of the method: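 SYK inhibitor-resistant MV4-11 AML cells, 500 per well, added to predispensed compounds and incubated 72 hr at 37 C, 5% CO2. Viability measured by CellTiter-Glo luminescence after 10 min at room temperature.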
For orientation: qHTS replaces the single test concentration by a dilution series.

The nature of assay [2]: Quantitative highthroughput screen to assess conditional lethalithy of NOMO1 cells grown in RPMI1640 with untreated serum (RPMI+s) (AID 1963876).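 For Viability: 100% = DMSO wells and 0% = empty wells without cells.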 Note: nearly all actives have a fitted effect of over 35% in size. In a few lines: (§1)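 Each medium arm—HPLM with 10% dialyzed FBS, or RPMI1640 with 5 mM glucose and 10% untreated or dialyzed FBS—was screened against an 11-point, 3-fold compound titration for 48 h at 37 °C, with CellTiter-Glo luminescence as endpoint.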

Assay [3] is described as follows: Quantitative highthroughput screen to assess conditional lethalithy of NOMO1 cells grown in RPMI1640 with dialyzed fetal bovine serum (RPMI+ds) (AID 1963877).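 For Viability: series mostly up to about 46 µM; 100% = DMSO control wells and 0% = empty wells.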 Note: nearly all actives have a fitted effect of over 30% in size. In a few lines: as §1
The nature of assay [4]: Quantitative highthroughput screen to assess conditional lethalithy of NOMO1 cells grown in Human Plasma-Like Medium with dialyzed fetal bovine serum (HPLM+ds) (AID 1963878).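 For Viability: 100% = DMSO wells and 0% = empty wells on each plate.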 Note: nearly all actives have a fitted effect of over 35% in size. In a few lines: as §1
The nature of assay [5]: Quantitative highthroughput screen to assess conditional lethalithy of SEM cells grown in RPMI1640 with unreated serum (RPMI+s) (AID 1963883).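 For Viability: 100% = DMSO wells and 0% = empty wells without cells.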 Note: nearly all actives have a fitted effect of over 35% in size. The gist of the method: as §1
Assay [6] in a line: Quantitative highthroughput screen to assess conditional lethalithy of P12 Ichikawa cells grown in RPMI1640 with untreated serum (RPMI+s) (AID 1963881).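 For Viability: series mostly up to about 46 µM; 100% = DMSO wells and 0% = empty wells without cells.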 Note: nearly all actives have a fitted effect of over 35% in size. Conditions: Potency: viability. In a few lines: as §1
Assay [7] is described as follows: Quantitative highthroughput screen to assess conditional lethalithy of SEM cells grown in Human Plasma-Like Medium with dialyzed fetal bovine serum (HPLM+ds) (AID 1963882). For Viability: series mostly up to about 46 µM. Note: nearly all actives have a fitted effect of over 35% in size. In a few lines: as §1
The nature of assay [8]: Quantitative highthroughput screen to assess conditional lethalithy of SEM cells grown in RPMI1640 with dialyzed fetal bovine serum (RPMI+ds) (AID 1963884).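 For Viability: series mostly up to about 46 µM; 100% = DMSO control wells and 0% = empty wells without cells.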 Note: nearly all actives have a fitted effect of over 35% in size. In a few lines:
as §1

A short description of assay [9]: Cellular viability qHTS for adrenocortical cancer (ACC) cell line SW-13 (AID 1963989).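 For activity (max response): cells grown in serum-free medium with ITS supplement; % is set by controls: 0 for no effect and ±100 for the full control effect.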 Note: nearly all actives have a fitted effect of over 65% in size. Conditions: SW-13 ACC cells viability, CellTiter-Glo, 48 h; activity (max response): active compounds read low. In a few lines:
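Compound titrations (up to 46 uM final, in DMSO) were applied to SW-13 cells for 48 h at 37C/5% CO2. Reading used CellTiter-Glo after 20 min at room temperature; fitted curves yielded IC50 and efficacy.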

Assay [10] is described as follows: Cellular viability qHTS for adrenocortical cancer (ACC) cell line NCI-H295R (AID 1963990). Note: nearly all actives have a fitted effect of over 60% in size. In a few lines: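 Readout: CellTiter-Glo luminescence, 20 min RT. Exposure: 48 h, 37C/5% CO2. Cells: NCI-H295R, ITS-DMEM serum-free. Range: up to 46 uM. Analysis: 4PL fit, IC50 plus efficacy.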
Assay [11] is described as follows: Quantitative highthroughput screen to assess conditional lethalithy of P12 Ichikawa cells grown in RPMI1640 with dialyzed fetal bovine serum (RPMI+ds) (AID 1963880).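 For Viability: 100% = DMSO wells and 0% = empty wells on each plate.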 Note: nearly all actives have a fitted effect of over 35% in size. The note with it: Potency: P12-Ichikawa viability. In a few lines:
as §1

The nature of assay [12]: Quantitative highthroughput screen to assess conditional lethalithy of P12 Ichikawa cells grown in Human Plasma-Like Medium with dialyzed fetal bovine serum (HPLM+ds) (AID 1963879). For Viability: series mostly up to about 46 µM. Note: nearly all actives have a fitted effect of over 35% in size. Conditions: Potency: viability. The gist of the method: as §1

Values joined by “and” are separate entries in the source; they are usually repeats but may differ in a detail not shown here. Equal entries are not always repeated. Results filed as inconclusive are left out. A number with no mark means an inactive call. Active and inactive are the calls of the source. Calls come from the whole dose curve; as a rule, active = well fitted curve in the direction sought with a large enough effect; inconclusive = small, poorly fitted or top-dose-only effect, or another doubt; inactive = no such curve, though single readings can be large; an effect the other way counts as inactive or inconclusive.
Potency is the fitted concentration of half-maximal effect.

As for `O=C(Nc1cccc(Nc2ncc(Br)c(NCCc3cnc[nH]3)n2)c1)N1CCCC1`, the Potency was 0.132 µM (active) in assay [1]; 5.9 µM (active) in assay [2]; 11.8 µM (active) in assay [3]; 2.96 µM (active) in assay [4]; 0.166 µM (active) in assay [5].
Take `O=S(=O)(c1cccc2cnccc12)N1CCCNCC1`: the Potency entry in assay [1], in assay [2], in assay [3], in [6], in assay [7] and in [8] was “inactive” each time. Besides, the Potency entry in assay [10] is “inactive”. The activity (max response) in assay [9] was 2.02% and -0.384%.
In the case of `Cc1c(C)n(Cc2ccc(-c3ccccc3C(=O)O)cc2)c2ccc(C(=O)N[C@@H](C)c3ccc([N+](=O)[O-])cc3)cc12`, the Potency in [1] was 20.9 µM (active); in assay [2], 9.35 µM (active); in [3], 9.35 µM (active); in [11], 10.5 µM (active). Also, the Potency entry in assay [7], in assay [5] and in [8] was “inactive” in each case.
As for `CCCCCCNC(=O)n1cc(F)c(=O)[nH]c1=O`, the Potency was 0.934 µM (active) in assay [1] and 9.35 µM (active) in assay [3]. In addition, the Potency entry in [2], in assay [7] and in assay [10] was “inactive” in each case. Moreover, the activity (max response) in assay [9] is 8.7% and -4.78%.
As to `Cc1nc2ccc(C(=O)N3CCC4(CC3)CC(=O)c3c(cnn3C(C)C)C4)cc2[nH]1`, the Potency in assay [1] is 20.9 µM (active). Moreover, the Potency entry in assay [2], in [3] and in assay [10] was “inactive” throughout.
Take `O=C(C1CC1)N1CC[C@@H](Cn2c(-c3ccc(-c4ccc5occc5c4)cc3)nc3cnccc32)C1`: the Potency in [1] is 14.8 µM (active). For the same molecule, the Potency entry in [2], in assay [3], in [12], in assay [11], in assay [7] and in [5] was “inactive” throughout. Moreover, in assay [8], the Potency result is “inactive”.
Regarding `CC1(C)O[C@@H]2C[C@H]3[C@@H]4CCC5=CC(=O)C=C[C@]5(C)[C@@H]4[C@@H](O)C[C@]3(C)[C@]2(C(=O)CO)O1`, the Potency entry in assay [1], in assay [2], in [3], in [4] and in assay [10] was “inactive” in each case. In [9], the activity (max response) is -5.21%.
On to `C[C@@H]1CN(Cc2ccc(F)cc2)[C@@H](C)CN1C(=O)c1cc2c(C(=O)C(=O)N(C)C)cn(C)c2cc1Cl`, for which, in assay [1], the Potency was 16.4 µM (active). The Potency result in [2], in assay [3], in [12], in [11], in [6] and in assay [7] was “inactive” in each case. Besides, in assay [10], the Potency entry is “inactive”.
On to `C[C@@H]1CN(CC(=O)N2CC(C)(C)c3ncc(Cc4ccc(F)cc4)cc32)[C@@H](CN2CCOC[C@H]2C)CN1`, for which the Potency is 0.468 µM (active) in assay [1] and 20.9 µM (active) in assay [3]. Moreover, the Potency entry in assay [2], in assay [12], in assay [11], in assay [6], in assay [7] and in assay [8] was “inactive” in each case. Besides, the activity (max response) in assay [9] is -27%.
In the case of `Nc1cccc2c1C(=O)N(C1CCC(=O)NC1=O)C2=O` (configuration not stated), the Potency result in assay [1], in [2], in assay [3] and in assay [10] was “inactive” each time. Besides, in [6], the Potency was 16.6 µM (active). The activity (max response) in assay [9] was 11.8%.
Regarding `O=C(Nc1cc(C(F)(F)F)cc(C(F)(F)F)c1)c1cc(Cl)ccc1O`, the Potency was 517 nM (active) and 662 nM (active) in assay [1]; 3.32 µM (active) in [2]; 2.96 µM (active) in [4]; 3.72 µM (active) in assay [12]; 3.32 µM (active) in [11]; 2.96 µM (active) in assay [6]. Also, the Potency is 4.18 µM (active) in assay [7]; 2.96 µM (active) in assay [5]; 4.18 µM (active) in [8]; 0.355 µM (active) in assay [9]; 1.12 µM (active) in assay [10].
As to `COc1ccccc1OCC(O)COC(N)=O` (configuration not stated), the Potency entry in assay [1], in [2], in [3], in assay [11], in assay [6] and in assay [7] was “inactive” in each case. Besides, the Potency result in assay [5], in assay [8] and in assay [10] was “inactive” throughout. Besides, in assay [9], the activity (max response) is -1.45%.
Turning to `CN1CCN(C2=Nc3cc(Cl)ccc3Nc3ccccc32)CC1`, the Potency result in assay [1], in [2], in assay [3], in assay [12], in assay [11] and in assay [6] was “inactive” throughout. The activity (max response) in assay [9] was -14.9%.
`c1cc(N[C@@H]2CCNC2)nc(-c2cnc3ccc(-c4cn[nH]c4)cn23)c1`: the Potency was 0.0066 µM (active) in assay [1], 5.9 µM (active) in assay [3] and 3.98 µM (active) in assay [9]. The Potency entry in assay [2] and in assay [10] was “inactive” in each case.
Regarding `c1cc(-c2sc(-c3ccncc3)c(-c3ccncc3)c2-c2ccncc2)ccn1`, the Potency in assay [1] is 18.6 µM (active); in assay [7], 2.96 µM (active); in [5], 2.35 µM (active); in assay [8] it was 2.64 µM (active). Moreover, the Potency entry in [2], in assay [3], in [12], in assay [11] and in assay [6] was “inactive” each time. The activity (max response) in [9] was 2.5%.
In the case of `CN(CCOc1ccc(NS(C)(=O)=O)cc1)CCc1ccc(NS(C)(=O)=O)cc1`, the Potency result in [1], in assay [2], in assay [3], in assay [12], in assay [6] and in assay [7] was “inactive” in each case. For the same molecule, the Potency result in [5] and in assay [10] was “inactive” each time. Besides, the activity (max response) in assay [9] was 0.645% and 1.15%.
Take `COc1cc2nccc(Oc3ccc(NC(=O)NC4CC4)c(Cl)c3)c2cc1C(N)=O`: the Potency in assay [1] was 1.03 µM (active); in assay [2], 26.4 µM (active); in [3] it was 23.5 µM (active); in [12], 18.7 µM (active); in assay [11], 20.9 µM (active); in assay [6], 20.9 µM (active). In addition, in [9], the activity (max response) was 3.51%. Also, in [10], the Potency entry was “inactive”.
As for `CCc1cncnc1N1CCN(Cc2nc3ccc(C(F)(F)F)cc3[nH]2)CC1`, the Potency in assay [1] was 5.9 µM (active); in assay [10] it was 17.8 µM (active). In addition, the Potency result in [2], in assay [3] and in assay [4] was “inactive” throughout.
In the case of `Cc1[nH]nc2ccc(-c3cncc(OC[C@@H](N)Cc4ccccc4)c3)cc12`, the Potency in assay [1] is 0.116 µM (active); in assay [2], 2.96 µM (active); in assay [4] it was 1.66 µM (active); in assay [12] it was 4.18 µM (active); in [11], 3.32 µM (active); in assay [6], 2.96 µM (active). Also, the Potency in [7] is 1.18 µM (active); in assay [5], 2.09 µM (active); in [8], 2.35 µM (active); in assay [9], 0.562 µM (active).

Values taken from PubChem BioAssay (NCATS).
